From PubChem BioAssay (NCATS)
“And” between values parts separate entries of the source, which are not always exact repeats. Equal values may be shown once. Records with an inconclusive call do not appear. The source made the active and inactive calls. Unless noted, calls follow the shape of the dose curve; as a rule, active = well fitted curve in the direction sought with a large enough effect; inconclusive = small, poorly fitted or top-dose-only effect, or another doubt; inactive = no such curve, though single readings can be large; an effect the other way counts as inactive or inconclusive.

What was measured:
[1] = Cell Viability - BJ (AID 421; calls by dose curve;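 also: potency is read from the fitted curve at half-maximal effect; cells exposed to compound for 40 hours at 37 °C before readout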); settings: BJ fibroblast viability, qHTS
Summary of the method: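 Luminescent ATP signal (CellTiter-Glo, 20 min at room temperature) served as the read-out of viable BJ cells after 40 hours of compound treatment. Responses were scaled between DMSO and 100 uM tamoxifen, and AC50 values were obtained by Hill modeling.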

[2] = Cell Viability - Jurkat (AID 426;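 active = dose-dependent loss of cell ATP signal giving a full or clear fitted curve, ranked by lower potency value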;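 also: potency is read from the fitted curve at half-maximal effect; cells exposed to compound for 40 hours at 37 °C before ATP read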); settings: qHTS
Summary of the method: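 Luminescent ATP read-out (CellTiter-Glo, 20 min at room temperature) after 40 hr compound exposure at 37 °C of Jurkat E6-1 cells, 5000/well. Decreased ATP taken as cytotoxicity; AC50 from standard Hill equation.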

[3] = Cell Viability - Hek293 (AID 427;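 active = compounds whose dose-response curve shows a full or clear partial loss of cell viability, called from curve shape rather than a numeric limit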;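 also: potency is read from the fitted curve at half-maximal effect; cells exposed to compound for 40 hours at 37 °C before reading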); settings: qHTS
Summary of the method: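 Luminescent ATP read-out (CellTiter-Glo, 20 min RT) after 40 hr compound exposure at 37 °C in complete medium. Signal normalized to DMSO (basal) and 100 uM tamoxifen (100% inhibition); concentration-response fitted with the standard Hill equation to give AC50.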

[4] = Cell Viability - MRC5 (AID 434; calls by dose curve;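 also: potency is read from the fitted curve at half-maximal effect; cells exposed to compound for 40 hours at 37 °C; potency reflects cytotoxicity seen as loss of intracellular ATP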); settings: MRC5 lung fibroblast viability, qHTS
Summary of the method: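 ATP luminescence read-out (CellTiter-Glo, 20 min RT) after 40 hr, 37 °C compound exposure of 1500 MRC5 cells/well. Data normalized to DMSO (basal) and 100 uM tamoxifen (100% inhibition); AC50 from standard Hill equation.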

[5] = Cell Viability - Mesenchymal (AID 546); settings: mesenchymal cells viability, qHTS; series mostly up to 91.7 µM;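 also: cells exposed to compound for 40 hours before reading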
Summary of the method: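 Human renal mesenchymal cells (glomerulus-derived), 1000 cells/well, 5 hr 37 °C pre-incubation; compound 40 hr, 37 °C; CellTiter-Glo, 20 min RT; luminescence; AC50 via Hill equation.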

[6] = Cellular Toxicity (caspase-3) SHSY5Y (AID 657); settings: SH-SY5Y caspase-3 activation, DMSO zero, 10 µM staurosporine = 100%; series mostly up to 91.7 µM;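 also: cells exposed to compound for 16 hours at 37 °C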
Summary of the method: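 qHTS, SH-SY5Y, 1500 cells/well, 5 h pre-incubation 37 °C; compound 16 h 37 °C; Caspase-Glo 3/7 1 h RT; luminescence. Norm.: DMSO = 0, 10 uM staurosporine = 100%. Hill fit → AC50.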

[7] = Cellular Toxicity (caspase-3) MRC-5 (AID 659); settings: MRC-5 cells, luminescence, normalized: DMSO 0%, 10 µM staurosporine 100%; series mostly up to 91.7 µM
Summary of the method: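 MRC-5 fibroblasts, 1500/well; 16 h cpd, 37 °C; Caspase-Glo 3/7, 1 h RT; lumi read. Norm: DMSO = 0%, 10 uM staurosporine = 100%. Hill-fit AC50 from qHTS conc-response.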

[8] = Cellular Toxicity (caspase-3) Mesangial (AID 660); settings: mesangial cells, normalized: DMSO 0%, 100 µM tamoxifen 100%; series mostly up to 91.7 µM;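 also: combined caspase 3 and 7 activity read by Caspase-Glo luminescence; cells exposed to compound for 16 h before the caspase read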
Summary of the method: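 Luminescent Caspase-Glo 3/7 readout (aminoluciferin substrate cleavage, 20 min RT) after 16 h compound exposure at 37 °C of normal human mesangial cells. Signal increase normalized between DMSO basal and 100 uM tamoxifen; Hill-equation AC50.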

[9] = Cellular Toxicity (caspase-3) SK-N-SH (AID 661); settings: SK-N-SH caspase-3 activation, qHTS; series mostly up to 91.7 µM;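 also: cells exposed to compound for 16 hours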
Summary of the method: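 Luminescent Caspase-Glo 3/7 read-out after 16 hr compound exposure of SK-N-SH neuroblastoma cells at 37 °C. Signal increase normalized to DMSO (basal) and 10 uM staurosporine (100%); AC50 from Hill equation fits of qHTS concentration-response data.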

[10] = Cellular Toxicity (caspase-3) Hek293 (AID 664); settings: HEK293 caspase-3 activation, DMSO = 0%, 100 µM tamoxifen = 100%; at 92.2 µM (top of the series);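 also: cells exposed to compound for 16 h at 37 °C before readout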
Summary of the method: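 Luminescent Caspase-Glo 3/7 readout (aminoluciferin release) in HEK293 cells after 16 h compound treatment, 37 °C. Normalization: DMSO = basal, 100 uM tamoxifen = 100% stimulation. Concentration-response fitted with standard Hill equation for AC50.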

[11] = Cellular Toxicity (caspase-3) N2a (AID 665); settings: N2a cells, luminescence, normalized: DMSO 0%, 10 µM staurosporine 100%; series mostly up to 92.2 µM;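 also: compound exposure lasted 16 h at 37 °C before readout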
Summary of the method: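 Luminescent Caspase-Glo 3/7 readout in N2a mouse neuroblastoma cells after 16 h compound exposure at 37 °C. Signal scaled to DMSO (basal) and 10 uM staurosporine (100%). Concentration-response fitted with Hill equation for AC50.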

[12] = Cell Viability - LYMP1-002 - Assay at 16 hr (AID 948); settings: LYMP1-002 lymphoblastoid cell viability; series mostly up to 92.2 µM;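 also: 0% = DMSO alone and full effect = 92 µM tetraoctylammonium bromide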
Summary of the method: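 Seed 2500 LYMP1-002 cells per well in complete medium and hold 5 hr at 37 C. Add compound across a concentration series and incubate 16 hr at 37 C. Add CellTiter-Glo, wait 30 min at room temperature, read luminescence.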

[13] = MultiTox-Fluor Cytotoxicity Assay - LYMP1-003 - Dead Cells (AID 961); settings: LYMP1-003 lymphoblastoid cells, dead-cell protease fluorescence; series mostly up to 92.2 µM;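 also: 0% = DMSO and 100% = tetraoctylammonium bromide; nearly all actives have a fitted effect of over 70% in size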
Summary of the method: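 Human lymphoblastoid LYMP1-003 cells (2500/well) were treated with compounds for 16 hr at 37 C in complete medium. Dead-cell protease release was read by bis-AAF-R110 fluorescence (Ex/Em 485/520). AC50 came from Hill fits, normalized to DMSO and 15 uM tetraoctylammonium bromide.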

[14] = MultiTox-Fluor Cytotoxicity Assay - LYMP1-003 - Live Cells (AID 962); settings: LYMP1-003 lymphoblastoid cells, MultiTox-Fluor live-cell protease fluorescence; series mostly up to 92.2 µM;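 also: cells exposed to compound for 16 hours at 37 °C; 0% = DMSO only and full loss = 92 µM tetraoctylammonium bromide; cytotoxic hits lower the live-cell protease signal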
Summary of the method: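 Readout: live-cell fluorescence (Ex/Em=405/510) from GF-AFC cleavage after 60 min MultiTox-Fluor reagent at room temperature. Lymphoblastoid LYMP1-003 cells, 16 hr compound treatment, 37 C. Concentration-response fitted to standard Hill equation for AC50.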

[15] = Cell Viability - LYMP1-003 - Assay at 24 hr (AID 963); settings: LYMP1-003 lymphoblastoid cell viability; series mostly up to 92.2 µM;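 also: plate controls were DMSO only for no effect and tetraoctylammonium bromide positive control for full effect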
Summary of the method: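 CellTiter-Glo luminescence (intracellular ATP) read after 24 hr, 37 C compound exposure of 2500 LYMP1-003 human lymphoblastoid cells/well in complete medium; qHTS concentration series; AC50 via standard Hill equation.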

[16] = Cell Viability - LYMP2-008 (AID 980); settings: LYMP2-008 lymphoblastoid cell viability, qHTS; series mostly up to 92.2 µM;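 also: cells exposed to compound for 24 h at 37 °C; % is scaled to controls: 0 for no effect and ±100 for the full control effect; nearly all actives have a fitted effect of over 60% in size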
Summary of the method: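 Luminescent ATP read-out (CellTiter-Glo, 30 min RT) after 24 hr compound exposure at 37 C of human lymphoblastoid cells in complete medium. Decrease in ATP taken as cytotoxicity; AC50 derived by standard Hill fit of qHTS concentration-response data.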

[17] = qHTS Assay for Identification of Small Molecule Inducers of Hypoxia Response (AID 2120; active = well fitted curve in the direction sought with a large enough effect in the signal ratio, with a control signal flat, not every such curve was filed as active; the % refers to the signal ratio; also: 0% is about no effect); settings: hypoxia response reporter cells, beta-lactamase ratio readout; series mostly up to 104 µM
Summary of the method: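 Read-out: CCF4 FRET emission ratio 460nm/530nm (excitation 405nm), converted to %Activity, with AC50 fitted across a compound titration. ME-180 cells carried an HRE-driven beta-lactamase reporter; compound exposure 17 h, 37 degrees C.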

[18] = target: Peroxisome proliferator-activated receptor alpha (Homo sapiens) (UniProt Q07869); experiment: qHTS assay for small molecule agonists of the peroxisome proliferator-activated receptor alpha (PPARalpha) signaling pathway (AID 651778); settings: PathHunter PPARalpha complementation, chemiluminescence, 6 h; active compounds read high; also: % of control where 0% means no effect
Summary of the method: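 Enzyme-fragment complementation assay in which ligand-bound PPARalpha translocates and forms an active enzyme that generates chemiluminescence. Cells were plated overnight, exposed to compound for 6 hr at 37 C, and then given detection reagent for 60 min at room temperature.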

[19] = qHTS assay for small molecule agonists of the antioxidant response element (ARE) signaling pathway measured by Nrf2-dependant transcriptional activity - cell viability counter screen (AID 720653; active = well fitted curve in the direction sought with a large enough effect in the repeat runs; an effect the other way counts as inactive or inconclusive; also: % is scaled to controls: 0 for no effect and ±100 for the full control effect); settings: ARE-bla HepG2 viability, CellTiter-Glo ATP luminescence, 16 h; active compounds read low
Summary of the method: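 ARE-bla HepG2 cells treated with compounds for 16 h at 37C; this counter screen measures viability as intracellular ATP by CellTiter-Glo luminescence after 30 min at room temperature.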

[20] = qHTS assay for cell viability of the p53RE-bla HCT-116 cell line (AID 743292); settings: p53RE-bla HCT-116 viability, ATP luminescence, 16 h; series mostly up to 95 µM; also: % is scaled to controls: 0 for no effect and ±100 for the full control effect; nearly all actives have a fitted effect of over 55% in size
Summary of the method: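 Intracellular ATP of p53RE-bla HCT-116 cells measured by luciferase luminescence following 16 h compound incubation at 37 C; DMSO-only wells served as vehicle controls.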

Peroxisome proliferator-activated receptor alpha (Homo sapiens), sequence (Q07869 whole entry, looked up, the tested form may be a part): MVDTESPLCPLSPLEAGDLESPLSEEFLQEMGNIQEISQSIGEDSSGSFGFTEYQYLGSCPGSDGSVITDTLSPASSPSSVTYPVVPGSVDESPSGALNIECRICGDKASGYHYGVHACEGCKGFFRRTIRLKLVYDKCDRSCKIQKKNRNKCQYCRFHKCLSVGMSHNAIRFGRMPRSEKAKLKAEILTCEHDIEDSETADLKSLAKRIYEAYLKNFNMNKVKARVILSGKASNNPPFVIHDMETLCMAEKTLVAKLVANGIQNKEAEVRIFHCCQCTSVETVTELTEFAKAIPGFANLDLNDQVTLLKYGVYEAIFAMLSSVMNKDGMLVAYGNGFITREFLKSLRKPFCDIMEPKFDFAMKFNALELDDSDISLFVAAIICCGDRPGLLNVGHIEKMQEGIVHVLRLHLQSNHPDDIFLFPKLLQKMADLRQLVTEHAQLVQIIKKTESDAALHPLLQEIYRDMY

Cc1coc2c1CCC(C)C2 (stereo not given)
inactive: Potency [1] > 92 µM | Potency [2] > 92 µM | Potency [3] > 92 µM | Potency [4] > 92 µM | Potency [5] | outcome [6] | outcome [7] | outcome [8] | Potency [9] | caspase-3 activation [10] 0.975% | outcome [11] | outcome [12] | Potency [13] | outcome [14] | outcome [15] | Potency [16] | Potency [17] | max response [18] 9.95% | max response [19] -1.7% | Potency [20]

Cc1cccc(C)c1N
inactive: Potency [1] > 92 µM | Potency [2] > 92 µM | Potency [3] > 92 µM | Potency [4] > 92 µM | Potency [5] | outcome [6] | outcome [7] | outcome [8] | Potency [9] | caspase-3 activation [10] 0.142% | outcome [11] | outcome [12] | Potency [13] | outcome [14] | outcome [15] | Potency [16] | Potency [17] | max response [18] 1.61% | max response [19] 4.9% | Potency [20]

C=C(Cl)CCl
inactive: Potency [1] > 92 µM | Potency [2] > 92 µM | Potency [3] > 92 µM | Potency [4] > 92 µM | Potency [5] | outcome [6] | outcome [7] | outcome [8] | Potency [9] | caspase-3 activation [10] 0.722% | outcome [11] | outcome [12] | Potency [13] | outcome [14] | outcome [15] | Potency [16] | Potency [17] | max response [18] -4.17% | max response [19] 19% | Potency [20]

CC(C)OC(=O)Cc1ccccc1
inactive: Potency [1] > 92 µM | Potency [2] > 92 µM | Potency [3] > 92 µM | Potency [4] > 92 µM | Potency [5] | outcome [6] | outcome [7] | outcome [8] | Potency [9] | caspase-3 activation [10] 0.719% | outcome [11] | outcome [12] | Potency [13] | outcome [14] | outcome [15] | Potency [16] | Potency [17] | max response [18] 0.38% | max response [19] -4.02% | Potency [20]

CC(Cl)(Cl)Cl
inactive: Potency [1] > 92 µM | Potency [2] > 92 µM | Potency [3] > 92 µM | Potency [4] > 92 µM | Potency [5] | outcome [6] | outcome [7] | outcome [8] | Potency [9] | caspase-3 activation [10] -1.64% | outcome [11] | outcome [12] | Potency [13] | outcome [14] | outcome [15] | Potency [16] | Potency [17] | max response [18] -3.93% and -1.58% | max response [19] 0.834% and -5.56% | Potency [20]
